This is an account of results in PubChem BioAssay.

Several values for one entry are separate records, joined by “and”; a condition that tells them apart may be missing. Identical values can stand only once.

Test system in the first experiment: not listed separately
Description: viability profiling in RPMI8226 myeloma cells – cell-based, resazurin fluorescence, basal, 24 h, PK04 Diversity Set, profiling panel (AID 1180).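 Further: RPMI8826 multiple myeloma cell line at 5000 cells per well; test concentration not given here.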 The settings on record: higher = more signal. A general note: Alamar Blue is a resazurin reagent that responds to reducing activity.
As to `CC(C)OC(=O)C=C1C[C@@H](c2ccccc2)O[C@@H](c2ccccc2)O1`, the z-score is 1.54 and -2.33.

For `COC(=O)C1=C(C)N(Cc2ccccc2)C2=C(C(=O)c3ccccc3)[C@H](c3ccccc3)[C@@](O)(C(=O)OC)C(=O)N2[C@@H]1c1ccccc1`, the z-score was -0.56 and -0.7.

Take `COC(=O)[C@@]1(Cc2ccc(F)cc2)[C@H]2c3cc(C(=O)N4CCCC4)n(Cc4c(CO)[nH]cc(C)c4=O)c3C[C@H]2CN1C(=O)c1ccccc1`: the z-score is -1.14 and -1.39.

In the case of `C[N+](C)(C)CCCCCCNC(=O)[C@H]1C[C@H]2C(=O)N[C@@H](CCCC[N+](C)(C)C)C(=O)N2[C@H]1c1ccc(O)cc1`, the z-score is -0.818 and -0.584.

For the molecule `CC(CO)N1C(=O)[C@@H]2C3C(=O)OCCC=C[C@H]3OC23C=CCN(CCN2CCOCC2)C(=O)[C@@H]13` (stereo partly specified), the z-score was -1.03 and -0.76.

For `CCCC[C@@H]1CN2[C@H](c3ccc(Br)cc3)[C@@H](C)CC[C@H]2C(=O)O1`, the z-score is 0.735 and 0.839.

For the molecule `CO[C@H]1COC(=O)CC=C[C@H](C)[C@H](OC)COC(=O)[C@@H](C)COC(=O)CC=C[C@@H]1C`, the z-score was 0.168 and 0.365.

In a further experiment the target is E3 ubiquitin-protein ligase XIAP (Homo sapiens) (UniProt P98170). Description: small molecules binding XIAP protein – biophysical, small-molecule microarray, fluorescence 635 nm, primary screen (AID 1181).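 Further: score merges 667 nm emission and signal to noise over triplicate slides.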 The settings on record: higher = more signal.
Chain of E3 ubiquitin-protein ligase XIAP (Homo sapiens) (P98170 whole entry, looked up): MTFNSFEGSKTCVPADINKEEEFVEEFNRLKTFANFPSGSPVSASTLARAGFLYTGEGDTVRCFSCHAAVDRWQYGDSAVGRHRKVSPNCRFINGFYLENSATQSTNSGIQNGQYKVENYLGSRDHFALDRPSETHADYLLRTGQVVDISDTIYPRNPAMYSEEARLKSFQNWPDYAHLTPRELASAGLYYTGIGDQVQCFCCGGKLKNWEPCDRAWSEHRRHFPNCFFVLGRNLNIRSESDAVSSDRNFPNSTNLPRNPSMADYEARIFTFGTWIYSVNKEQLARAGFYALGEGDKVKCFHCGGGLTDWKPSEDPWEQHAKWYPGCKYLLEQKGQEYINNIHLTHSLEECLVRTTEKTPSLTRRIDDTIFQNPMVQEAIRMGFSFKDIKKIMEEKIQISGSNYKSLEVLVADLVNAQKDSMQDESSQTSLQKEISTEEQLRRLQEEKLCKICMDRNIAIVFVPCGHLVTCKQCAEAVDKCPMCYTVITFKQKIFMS
Take `CO[C@H]1COC(=O)CC=C[C@@H](C)COC(=O)[C@H](CCSC)NC(=O)CC=C[C@@H]1C`: the composite z-score was 0.266 and 0.0623.

On to `C=CCN(CCCCC)C(=O)C1N(C(C)(C)CO)C(=O)C2C(C(=O)O)C3C=CC21O3` (stereo unspecified), for which the composite z-score was -0.0387 and -0.245.

With `C=CCN1C(=O)[C@]2(O[C@H](CCn3cc(CCO)nn3)[C@@H]([Si](C)(C)c3ccc(OC)cc3)[C@@H]2C)c2cc(N3C(=O)c4cccc5cccc3c45)ccc21`, the composite z-score was -0.178 and 0.0256.

On to `CCC[C@@H]1C[C@@]1(CCC)[C@@H](NC(=O)c1ccc(-c2ccccc2)cc1)c1cccc(Cl)c1`, for which the composite z-score was -0.0305 and 0.0623.

With `C[C@@H]1CC[C@H]2C(=O)O[C@H](CN=[N+]=[N-])CN2[C@H]1c1ccc(Br)cc1`, the composite z-score was 0.0871 and 0.277.

Take `C[C@@H]1CN2[C@@H](CC[C@@H](C)[C@@H]2c2ccc(Br)cc2)C(=O)O1`: the composite z-score is 0.118 and 0.166.

Turning to `COc1ccc(O[C@H]2C=C[C@@H](c3ccccc3)O[C@@H]2COC(=O)CCC(C)=NO[C@H](C)c2cn([C@H](CO)Cc3ccccc3)nn2)cc1`, the composite z-score is -0.252 and -0.188.

As to `CON(C)C(=O)c1nnc2c3ccccc3n(S(=O)(=O)c3ccc(C)cc3)c2n1`, the composite z-score is -0.146 and 0.687.

`COc1ccc(COC(=O)NN=C2C[C@@H](O)[C@@H](O)[C@@H]3[C@@H]4C(=O)N(C(C)(C)C)C(=O)[C@@H]4CC[C@H]23)cc1`: the composite z-score is -0.0845.

`COC(=O)C1=C(C)N(Cc2ccccc2)[C@]23O[C@](C(=O)OC)(C(=O)N2[C@@H]1c1ccccc1)[C@@H](C(=O)OC)[C@H]3C(=O)OC`: the composite z-score was -0.17 and -0.219.

In the case of `C[C@@H]1CC[C@H]2C(=O)NC[C@@H](O)CN2[C@H]1c1ccc(Br)cc1`, the composite z-score is -0.0238 and -0.102.

Regarding `C#CCCCON=C1C[C@@H](O)[C@@H](O)[C@@H]2[C@@H]3C(=O)N(C4CCCCC4)C(=O)[C@@H]3CC[C@H]12`, the composite z-score is -0.0945.

Consider `C[C@@H]1CC[C@@H](C(=O)O)N[C@H]1c1ccc(-c2ccco2)cc1`, for which the composite z-score turned out to be 0.012.

Turning to `C=CCN(C(=O)C1N(C(C)(C)CO)C(=O)C2C(C(=O)O)C3C=CC21O3)C(C)(C)C` (stereo unspecified), the composite z-score was -0.326 and -0.212.

With `C=CCN(C(=O)C(c1cccs1)N(C(=O)/C=C\C(=O)O)c1ccc(CCO)cc1)C(C)(C)C` (stereo unspecified), the composite z-score is -0.232 and -0.145.

With `Cc1ccc(S(=O)(=O)N[C@H]2COC(=O)[C@@H](Cc3ccccc3)NC(=O)[C@@H](C)COC(=O)CC=C[C@@H]2C)cc1`, the composite z-score was -0.259 and -0.469.

With `CC(C)[Si]1(C(C)C)OCc2cc(CCCc3cc4c(c(CCc5ccccc5)n3)[Si](C(C)C)(C(C)C)OC4)nc(CCc3ccccc3)c21`, the composite z-score is -0.0095 and -0.111.

Take `O=c1n(-c2ccccc2)c(=O)n2n1CC[C@@H]1C(=NOC[C@@H](O)COCc3ccco3)[C@H]3O[C@H]3[C@@H](O)[C@@H]12`: the composite z-score is -0.0085 and -0.434.

Regarding `O=C1C[C@]2(c3ccc([N+](=O)[O-])cc3)C(=O)N(Cc3ccccc3)c3cc(CO)ccc3[C@H]2N1C1CCCCC1`, the composite z-score was 2.56 and 0.144.

Take `CCOC(=O)[C@H](CC(C)C)NC(=O)CCC1CC(OC(=O)NCc2cccc3ccccc23)CC2(CCCC(COC(=O)NCc3ccccc3)O2)O1` (stereo partly specified): the composite z-score is -0.125.

For `CCOC(=O)c1ccc(NC(=O)O[C@H]2[C@H](OC(=O)Nc3ccccc3)[C@H](OC(=O)Nc3ccccc3)[C@@H](OC)O[C@@H]2CO)cc1`, the composite z-score was 0.23 and 0.108.

As for `CC[C@@H]1C(Sc2ccccc2)C(C(=O)O)[C@H](c2ccc(C)cc2)N1S(=O)(=O)c1ccc(C)cc1` (stereo partly specified), the composite z-score was 0.287 and 0.382.

For `CCCC[C@@H]1CN2[C@@H](CC[C@@H](C)[C@@H]2c2ccc(Br)cc2)C(=O)O1`, the composite z-score is 0.0537 and -0.185.

`C=CCN(CCCCC)C(=O)C(c1cccs1)N(C(=O)/C=C\C(=O)O)c1ccc(CCO)cc1` (stereo unspecified): the composite z-score was -0.346 and -0.138.

With `C=C(C)C(=O)OC[C@@H]1CN2[C@@H](CC[C@@H](C)[C@@H]2c2ccc(Br)cc2)C(=O)O1`, the composite z-score was -0.0326.

Turning to `COC(=O)C1=C2N(Cc3ccccc3)C(C)=C(C(=O)OC)[C@@H](c3ccccc3)N2C(=O)[C@](O)(C(=O)OC)C1`, the composite z-score was 0.0623 and 0.43.

Turning to `C=C[C@@H](C)[C@@H](O)c1ccc(OCCO)cc1`, the composite z-score is 0.103 and -0.15.

`C=CCN(Cc1ccccc1)C(=O)C1N(C(C)(C)CO)C(=O)C2C(C(=O)O)C3C=CC21O3` (stereo unspecified): the composite z-score is 0.0322 and -0.328.

`C=CCN(C(=O)C1N(C(C)(C)CO)C(=O)C2C(C(=O)O)C3C=CC21O3)c1ccc(OC)cc1` (stereo unspecified): the composite z-score is -0.0771 and -0.0663.

For the molecule `COC(=O)c1c2oc(c1C(=O)OC)C(=O)N[C@@H](Cc1ccccc1)Cn1cc(nn1)C1(CCCCC1)NC(=O)N[C@H](CO)CC2`, the composite z-score was 0.065 and -0.0187.

Regarding `C=C[C@H](C)[C@H](O)c1ccc(O)c2ccccc12`, the composite z-score is -0.0659 and 0.116.

Regarding `CCOC(=O)C[C@H]1[C@H](OC(=O)c2ccccc2-c2ccccc2)[C@@H](NC(=O)Cc2ccc(OC)cc2)c2cc(OCCCO)ccc2N1C(=O)c1ccc2ccccc2n1`, the composite z-score was -0.289 and 0.299.

`CC(C)OC(=O)C=C1C[C@@H](c2ccccc2)O[C@@H](c2ccccc2)O1`: the composite z-score is -0.13 and 0.013.

Turning to `COC(=O)C1=C(C)N(Cc2ccccc2)C2=C(C(=O)c3ccccc3)[C@H](c3ccccc3)[C@@](O)(C(=O)OC)C(=O)N2[C@@H]1c1ccccc1`, the composite z-score was 0.0399 and -0.0118.

With `COC(=O)[C@@]1(Cc2ccc(F)cc2)[C@H]2c3cc(C(=O)N4CCCC4)n(Cc4c(CO)[nH]cc(C)c4=O)c3C[C@H]2CN1C(=O)c1ccccc1`, the composite z-score was 0.221 and 0.0726.

Take `C[N+](C)(C)CCCCCCNC(=O)[C@H]1C[C@H]2C(=O)N[C@@H](CCCC[N+](C)(C)C)C(=O)N2[C@H]1c1ccc(O)cc1`: the composite z-score is -0.22 and -0.265.

As to `CC(CO)N1C(=O)[C@@H]2C3C(=O)OCCC=C[C@H]3OC23C=CCN(CCN2CCOCC2)C(=O)[C@@H]13` (stereo partly specified), the composite z-score is 0.16 and 0.219.

Regarding `CCCC[C@@H]1CN2[C@H](c3ccc(Br)cc3)[C@@H](C)CC[C@H]2C(=O)O1`, the composite z-score was -0.256 and -0.352.

With `CO[C@H]1COC(=O)CC=C[C@H](C)[C@H](OC)COC(=O)[C@@H](C)COC(=O)CC=C[C@@H]1C`, the composite z-score was 0.0256 and -0.202.
